In PubChem BioAssay one finds composite z-score and z-score data, which are given here for five compounds.

For assay [1], the system named is Wnt5a (protein binding on small-molecule microarray). As to the kind of experiment: small molecules binding Wnt5a protein – biophysical, small-molecule microarray, 635/667 nm fluorescence, primary screen (AID 1142).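 Note: fluorescence read at 667 nm with signal to noise per printed feature.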 The following applies: 635 nm fluorescence, higher = more signal.
Assay [2] in a line: ATP-based viability of Huh7 replicon cells – cell-based, CellTiter-Glo luminescence, basal, 48 h, cytotoxicity control for HCV replication inhibitor project, primary screen (AID 1143).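 Note: Huh7 hepatoma cells carrying a hepatitis C replication reporter with no stimulus; test concentration not given here.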 The following applies: higher = more signal, called active from +8 up or from −8 down.
The nature of assay [3]: basal CRE-LacZ reporter activity in PC12 – cell-based, unstimulated, primary screen (AID 1145). The following applies: no forskolin, luminescence, 4.5 h, higher = more signal, called active from +8 up or from −8 down.
Assay [4] can be described thus: forskolin-driven CRE-LacZ activity in PC12 – cell-based, CRE-LacZ reporter, forskolin-stimulated, primary screen (AID 1146).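 Note: PC12 cells with 6xCRE LacZ reporter stimulated by forskolin 10 µM; beta-galactosidase reporter signal reflecting CREB driven transcription.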 The following applies: luminescence, 4.5 h, higher = more signal, called active from +8 up or from −8 down.
In assay [5] the target is Streptavidin (Streptomyces avidinii) (UniProt P22629). As to the kind of experiment: compounds binding control protein streptavidin – biophysical, small-molecule microarray, 635/667 nm fluorescence, artefact control for SMM compound annotation, primary screen (AID 1147).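 Note: signal reflects streptavidin binding to arrayed compounds as a control protein.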 To be noted: higher = more signal.
Assay [6] in a line: probe aInhba binding on compound microarray – biochemical, small-molecule microarray, 635/667 nm fluorescence, primary screen (AID 1148).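 Note: score merges 667nm spot fluorescence with signal-to-noise for antibody binding to printed compounds.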 The following applies: higher = more signal.
For assay [7], the target named is Torsin-1A (Homo sapiens) (UniProt O14656). Briefly: TOR1A wild-type binding on microarray – cell lysate, small-molecule microarray, lysate, 635/667 nm, primary screen (AID 1149). The following applies: COS7 hTOR1A-WT lysate, 635 nm fluorescence, higher = more signal.
The target is the same in assay [8]. Briefly: torsin A mutant lysate binding on microarrays – cell lysate, small-molecule microarray, COS7 lysate, 635/667 nm fluorescence, primary screen (AID 1150).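 Note: score pools 667 nm emission and signal to noise measuring lysate protein binding.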 To be noted: COS7 hTOR1A mutant lysate, 635 nm fluorescence, higher = more signal.
Assay [9] has as its system Sonic hedgehog protein (Shh). As to the kind of experiment: Sonic hedgehog microarray binding compounds – biochemical, small-molecule microarray, 635/667 nm fluorescence, primary screen (AID 1151).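 Note: Shh protein binding to compounds spotted on small-molecule microarray slides; score combines spot fluorescence intensity with signal-to-noise across triplicate slides.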 To be noted: 635 nm fluorescence, higher = more signal.
Assay [10] in a line: optical density shifts of acrAB sulA E. coli – strain DRC41, OD650, 48 h, E. coli filamentation inducer project, primary screen (AID 1152).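 Note: E. coli MC1000 strain DRC41 lacking acrAB efflux pump and sulA.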 The following applies: higher = more signal, called active from +8 up or from −8 down.
The nature of assay [11]: probe aLefty1 binding on compound microarray – biochemical, small-molecule microarray, 635/667 nm fluorescence, primary screen (AID 1153).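 Note: score merges spot fluorescence with signal-to-noise ratio from the scanned slide images.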 The following applies: higher = more signal.
Assay [12] can be described thus: plasmodial surface anion channel blockers, osmotic lysis – cell-based, P. falciparum Indochina, OD700, 1 h, primary screen (AID 1154). The following applies: P. falciparum Indochina infected RBC osmotic lysis, higher = more signal, called active from +8 up or from −8 down.
The nature of assay [13]: plasmodial surface anion channel blockers, osmotic lysis – cell-based, P. falciparum Indochina, OD700, 2 h, primary screen (AID 1155).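 Note: lysis reports solute entry through the parasite surface anion channel PSAC.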 To be noted: P. falciparum Indochina infected erythrocytes, higher = more signal, called active from +8 up or from −8 down.
Assay [14] can be described thus: changes in parasitized red cell lysis, either direction – P. falciparum Indochina, OD700, 3 h, PSAC antagonist project, primary screen (AID 1156). The following applies: P. falciparum-infected erythrocytes, osmotic lysis, higher = more signal, called active from +8 up or from −8 down.
A short description of assay [15]: plasmodial surface anion channel blockers, osmotic lysis – cell-based, P. falciparum Indochina, OD700, 18 h, primary screen (AID 1157). The following applies: P. falciparum Indochina infected erythrocytes, osmotic lysis OD700, 18 h; higher = more signal, called active from +8 up or from −8 down.
Assay [16] in a line: S6 kinase pathway phospho-S6 level changes – cell-based, A549, cytoblot, luminescence, serum-stimulated, primary screen (AID 1158).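 Note: serum-stimulated A549 lung adenocarcinoma cells; signal is phosphorylated S6 detected by cytoblot immunostaining with HRP secondary.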 To be noted: 5 h, higher = more signal.
The target of assay [17] is NADPH oxidase 2 (Homo sapiens) (UniProt P04839). As to the kind of experiment: compounds shifting NOX2 Amplex Red fluorescence – cell-based, HEK293-NOX2, PMA-stimulated, NOX inhibitor project, primary screen (AID 1159). Note: test concentration not given here. The following applies: 45 min, higher = more signal, called active from +8 up or from −8 down.
The target in assay [18] is NADPH oxidase 4 (Homo sapiens) (UniProt Q9NPH5). As to the kind of experiment: compounds shifting NOX4 Amplex Red fluorescence – cell-based, HEK293-NOX4, tetracycline-induced, NOX inhibitor project, primary screen (AID 1160). To be noted: HEK293-NOX4, Amplex Red H2O2 fluorescence, 45 min; higher = more signal, called active from +8 up or from −8 down.
The target in assay [19] is NADPH oxidase 5 (Homo sapiens) (UniProt Q96PH1). As to the kind of experiment: compounds shifting NOX5 Amplex Red fluorescence – cell-based, HEK293-NOX5, NOX inhibitor project, primary screen (AID 1161). The following applies: HEK293-NOX5, ionomycin, 45 min, higher = more signal.
A short description of assay [20]: compound effects on lung adenocarcinoma cell viability – A549, calcein-AM fluorescence, 48 h, basal, profiling panel (AID 1162). Note: test concentration not given here. To be noted: higher = more signal.

Molecules are shown by their SMILES. Activity calls are given as the source filed them.

Sequence of NADPH oxidase 2 (Homo sapiens) (P04839 whole entry, looked up): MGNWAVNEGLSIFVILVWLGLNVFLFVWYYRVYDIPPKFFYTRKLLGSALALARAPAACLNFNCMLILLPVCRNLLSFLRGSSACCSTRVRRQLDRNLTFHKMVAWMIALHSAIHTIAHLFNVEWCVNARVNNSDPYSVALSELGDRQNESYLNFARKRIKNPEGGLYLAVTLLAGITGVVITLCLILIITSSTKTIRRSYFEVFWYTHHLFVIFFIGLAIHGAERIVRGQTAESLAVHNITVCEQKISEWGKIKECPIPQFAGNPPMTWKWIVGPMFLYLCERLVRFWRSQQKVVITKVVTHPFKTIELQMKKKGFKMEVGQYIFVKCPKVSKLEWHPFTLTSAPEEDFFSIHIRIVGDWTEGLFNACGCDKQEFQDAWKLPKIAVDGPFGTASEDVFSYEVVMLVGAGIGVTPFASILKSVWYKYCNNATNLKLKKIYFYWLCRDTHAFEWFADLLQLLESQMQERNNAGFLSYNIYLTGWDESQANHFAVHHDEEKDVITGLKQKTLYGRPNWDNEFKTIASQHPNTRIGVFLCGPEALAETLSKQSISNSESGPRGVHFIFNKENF
Sequence of Torsin-1A (Homo sapiens) (O14656 whole entry, looked up): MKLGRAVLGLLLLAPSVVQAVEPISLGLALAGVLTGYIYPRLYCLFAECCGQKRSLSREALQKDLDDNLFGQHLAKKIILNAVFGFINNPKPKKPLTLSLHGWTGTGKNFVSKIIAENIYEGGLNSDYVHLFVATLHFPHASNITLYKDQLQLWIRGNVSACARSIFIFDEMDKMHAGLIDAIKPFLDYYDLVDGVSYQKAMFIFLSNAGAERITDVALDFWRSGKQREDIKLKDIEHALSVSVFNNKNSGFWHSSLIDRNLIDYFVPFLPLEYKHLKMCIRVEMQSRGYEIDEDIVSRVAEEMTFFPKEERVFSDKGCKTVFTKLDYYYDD
Sequence of NADPH oxidase 5 (Homo sapiens) (Q96PH1 whole entry, looked up): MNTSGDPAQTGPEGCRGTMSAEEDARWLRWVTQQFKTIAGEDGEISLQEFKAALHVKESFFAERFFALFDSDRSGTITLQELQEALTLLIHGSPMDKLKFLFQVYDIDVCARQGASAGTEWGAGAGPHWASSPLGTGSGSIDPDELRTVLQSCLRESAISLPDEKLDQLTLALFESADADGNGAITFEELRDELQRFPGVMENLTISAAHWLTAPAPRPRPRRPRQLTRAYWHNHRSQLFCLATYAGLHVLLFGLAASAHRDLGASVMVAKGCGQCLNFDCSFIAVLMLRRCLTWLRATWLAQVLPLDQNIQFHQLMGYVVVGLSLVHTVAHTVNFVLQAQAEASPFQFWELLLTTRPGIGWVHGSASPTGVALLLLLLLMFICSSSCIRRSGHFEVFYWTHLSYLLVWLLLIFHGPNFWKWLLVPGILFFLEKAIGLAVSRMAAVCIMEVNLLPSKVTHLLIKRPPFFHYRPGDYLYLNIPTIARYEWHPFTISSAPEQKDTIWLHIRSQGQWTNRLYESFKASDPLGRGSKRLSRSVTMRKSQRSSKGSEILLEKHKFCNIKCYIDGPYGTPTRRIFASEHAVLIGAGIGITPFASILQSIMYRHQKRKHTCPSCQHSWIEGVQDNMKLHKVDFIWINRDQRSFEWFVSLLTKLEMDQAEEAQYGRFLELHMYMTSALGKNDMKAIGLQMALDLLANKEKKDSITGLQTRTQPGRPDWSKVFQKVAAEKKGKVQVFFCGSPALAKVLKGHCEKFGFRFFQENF
Sequence of NADPH oxidase 4 (Homo sapiens) (Q9NPH5 whole entry, looked up): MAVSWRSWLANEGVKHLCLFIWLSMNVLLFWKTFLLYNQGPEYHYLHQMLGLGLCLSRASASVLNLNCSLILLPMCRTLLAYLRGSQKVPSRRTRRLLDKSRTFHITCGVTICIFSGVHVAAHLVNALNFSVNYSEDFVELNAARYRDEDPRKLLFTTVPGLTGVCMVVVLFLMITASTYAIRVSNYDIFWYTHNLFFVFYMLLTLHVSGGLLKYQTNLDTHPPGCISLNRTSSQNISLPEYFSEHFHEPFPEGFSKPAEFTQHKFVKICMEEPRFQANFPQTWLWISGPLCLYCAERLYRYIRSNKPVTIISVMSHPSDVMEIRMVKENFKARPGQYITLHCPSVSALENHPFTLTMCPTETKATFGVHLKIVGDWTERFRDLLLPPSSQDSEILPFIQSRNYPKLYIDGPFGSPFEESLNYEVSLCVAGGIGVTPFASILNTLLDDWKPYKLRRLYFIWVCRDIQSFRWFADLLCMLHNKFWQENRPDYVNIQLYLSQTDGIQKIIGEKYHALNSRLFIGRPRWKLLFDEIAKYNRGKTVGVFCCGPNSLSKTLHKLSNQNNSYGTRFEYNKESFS
Sequence of Streptavidin (Streptomyces avidinii) (P22629 whole entry, looked up): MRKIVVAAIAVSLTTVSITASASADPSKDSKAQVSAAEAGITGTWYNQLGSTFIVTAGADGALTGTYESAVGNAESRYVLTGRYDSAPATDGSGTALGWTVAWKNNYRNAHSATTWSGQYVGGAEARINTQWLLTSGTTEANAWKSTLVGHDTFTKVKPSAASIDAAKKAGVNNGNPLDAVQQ

Regarding `CCN(CC)c1ccc(N2CC=CC34O[C@@H]5C=CCOC(=O)[C@@H]5[C@H]3C(=O)N(C(C)CO)[C@@H]4C2=O)cc1` (stereo not given in full), the composite z-score in assay [1] is -0.701; in assay [5], -1.27; in assay [6] it was -0.123; with Torsin-1A (Homo sapiens) [7], -1.08; with Torsin-1A (Homo sapiens) [8] it was -0.641; in [9], -0.903. This compound yielded a composite z-score in assay [11] of 0.121. The z-score in [2] was -0.269 (inactive); in assay [3], 0.195 (inactive); in assay [4], 0.188 (inactive); in [10], 1.55 (inactive); in assay [12] it was 0.0295 (inactive); in assay [13] it was 0.447 (inactive). Also, the z-score was 0.976 (inactive) in assay [14]; 0.255 (inactive) in [15]; -0.153 in assay [16]; 0.126 (inactive) in assay [17]; 0.197 (inactive) in assay [18]; 0.871 in assay [19]. The z-score in assay [20] is 0.271.
In the case of `CCCCCN1CC=CC23O[C@@H]4/C=C\CCC(C)OC(=O)C4[C@H]2C(=O)N(CCCO)[C@@H]3C1=O` (stereo not given in full), the composite z-score in [1] is 0.0429; in assay [5] it was -0.67; in assay [6], -0.245; in the assay with Torsin-1A (Homo sapiens) [7], 0.26; with Torsin-1A (Homo sapiens) [8], -0.147; in assay [9], -0.0977. This compound also returned a composite z-score in [11] of -0.229. Besides, the z-score in assay [2] was -1.37 (inactive); in assay [3] it was 0.487 (inactive); in assay [4] it was 0.213 (inactive); in assay [10], 1.5 (inactive); in assay [12], -0.404 (inactive); in assay [13], -0.0816 (inactive). Further, the z-score in [14] is 0.787 (inactive); in assay [15], 0.281 (inactive); in assay [16], 0.0147; in assay [17], 1.86 (inactive); in [18], 0.381 (inactive); in assay [19], 2.57. Further, the z-score in [20] was -0.367.
`CC1CC/C=C\[C@H]2OC34C=CCN(C(C)C)C(=O)[C@H]3N(C(CO)C(C)C)C(=O)[C@@H]4C2C(=O)O1` (stereo not given in full): the composite z-score was -0.0784 in [1]; -1.28 in [5]; -0.133 in [6]; -0.87 with Torsin-1A (Homo sapiens) [7]; -0.22 with Torsin-1A (Homo sapiens) [8]; -0.137 in assay [9]. In assay [11], this compound showed a composite z-score of -0.225. Besides, the z-score in [2] is 0.114 (inactive); in assay [3] it was -0.346 (inactive); in [4] it was -0.791 (inactive); in [10] it was 2.16 (inactive); in assay [12], 1.3 (inactive); in [13] it was -0.74 (inactive). Besides, the z-score in assay [14] is 0.604 (inactive); in assay [15], -0.531 (inactive); in assay [16], 0.0551; in assay [17] it was 1.49 (inactive); in [18], 0.743 (inactive); in [19] it was 1.79. For the same compound, the z-score in [20] was 1.06.
As for `C[N+](C)(C)CCCC[C@@H]1NC(=O)[C@H]2C[C@@H](C(=O)NCCCCCN)[C@@H](c3cccc(OCCO)c3)N2C1=O`, the composite z-score was 0.165 in assay [1]; 1.04 in assay [5]; 0.147 in [6]; 0.918 with Torsin-1A (Homo sapiens) [7]; 1.7 with Torsin-1A (Homo sapiens) [8]; -0.197 in assay [9]. The composite z-score in assay [11] turned out to be 0.857. The z-score in [2] is -1.18 (inactive); in [3], 0.0124 (inactive); in assay [4], -1 (inactive); in assay [10], 2.36 (inactive); in assay [12] it was 1.76 (inactive); in assay [13], 0.858 (inactive). Also, the z-score was -1.26 (inactive) in assay [14]; 0.57 (inactive) in assay [15]; -0.0325 in [16]; 1.03 (inactive) in [17]; -0.833 (inactive) in assay [18]; 2.24 in assay [19]. In [20], the z-score is -0.013.
For the compound `O=C1c2ccccc2[C@](Cc2ccccc2I)(C(=O)O)[C@H](c2ccc(CO)cc2)N1Cc1ccccc1Cl`, the composite z-score in [1] was determined as 0.0716; in [5], 0.414; in assay [6], 0.112; with Torsin-1A (Homo sapiens) [7], 0.252; in the assay with Torsin-1A (Homo sapiens) [8], 1.01; in assay [9], 0.0948. For the same compound, the composite z-score in assay [11] turned out to be 0.122. The z-score in [2] is -1.86 (inactive); in assay [3] it was -0.0888 (inactive); in assay [4] it was -0.873 (inactive); in assay [10], 1.76 (inactive); in assay [12], 4.07 (inactive); in assay [13] it was -0.442 (inactive). The z-score in assay [14] was 0.477 (inactive); in assay [15] it was -1.07 (inactive); in assay [16] it was 1.21; in assay [17], 1.35 (inactive); in assay [18] it was 0.57 (inactive); in assay [19] it was 2.39. The z-score in assay [20] is 1.32.
